Read-out in test [1]: E-selectin (Homo sapiens) (UniProt P16581)
The test is described as follows: BSK_LPS_Eselectin: BioMAP Diversity Plus: LPS Assay for Eselectin Biomarker Activity (AID 2283077). The conditions noted are these: primary human HUVEC with PBMC; actives raise or lower the signal. In a few lines:
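Signal of E-selectin, detected by ELISA, served as the endpoint; cells were umbilical vein endothelium with PBMC, read 24 h after treatment. DMSO defined baseline, and both increases and decreases were fitted.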

Read-out in test [2]: Interleukin-8 (IL8), CXCL8 (gene 3576)
Briefly: BSK_LPS_IL8: BioMAP Diversity Plus: LPS Assay for Interleukin-8 (IL8) Biomarker Activity (AID 2283078). The conditions noted are these: primary human HUVEC with PBMC; actives raise or lower the signal. The procedure, abridged: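 Endothelial cells and PBMC from human donors are co-cultured, treated with chemicals and LPS, then assayed for IL-8 by ELISA after 24 h. Parallel SRB staining (0.1% SRB after 10% TCA fixation, 560 nm) flags cytotoxicity.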

A short description of test [3]: BSK_LPS_SRB: Viability Assessment in the BioMAP Diversity Plus: LPS Assay (AID 2283079).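 Note: total protein by sulforhodamine B absorbance as a cytotoxicity measure; measured one day after compound addition; fitted in both directions against DMSO so loss or gain of signal counts.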 The conditions noted are these: primary human HUVEC with PBMC. The procedure, abridged:
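Overt cytotoxicity was gauged by sulforhodamine B total-protein staining in a primary human vascular endothelial and mononuclear cell co-culture 24 h post-dosing. Activity was fitted in both directions relative to DMSO.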

Read-out in test [4]: Interleukin-1 alpha (IL1a), IL1A (gene 3552)
Briefly: BSK_LPS_IL1a: BioMAP Diversity Plus: LPS Assay for Interleukin-1 alpha (IL1a) Biomarker Activity (AID 2283080). The conditions noted are these: primary human HUVEC with PBMC; actives raise or lower the signal. The procedure, abridged:
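Measured: IL-1 alpha via ELISA at 24 h in LPS-activated human umbilical vein endothelium–PBMC co-culture. Baseline: DMSO, bidirectional fitting.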

Read-out in test [5]: Monocyte Chemoattractant Protein-1 (MCP1), CCL2 (gene 6347)
The test is described as follows: BSK_LPS_MCP1: BioMAP Diversity Plus: LPS Assay for Monocyte Chemoattractant Protein-1 (MCP1) Biomarker Activity (AID 2283081).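 For AC50: secreted MCP-1 protein quantified by ELISA in culture supernatant.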 The conditions noted are these: primary human HUVEC with PBMC; actives raise or lower the signal. The procedure, abridged: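 LPS-stimulated HUVEC/PBMC co-culture; chemical, 24 h; MCP-1 by ELISA; bidirectional fit vs DMSO; cytotoxicity via SRB (0.1% stain, 10% TCA fix, 560 nm) in parallel wells.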

Test [6] in a line: BSK_LPS_PGE2: BioMAP Diversity Plus: LPS Assay for Prostaglandin E2 (PGE2) Biomarker Activity (AID 2283082).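 For AC50: secreted prostaglandin E2 measured by ELISA in LPS-stimulated co-culture.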 The conditions noted are these: primary human HUVEC with PBMC; actives raise or lower the signal. The procedure, abridged: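 ELISA read-out of PGE2 from human umbilical vein endothelial cells co-cultured with peripheral blood mononuclear cells under LPS, 24 h post-dose. Gain or loss of signal scored relative to DMSO baseline.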

Read-out in test [7]: Macrophage colony-stimulating factor (MCSF), CSF1 (gene 1435)
The test is described as follows: BSK_LPS_MCSF: BioMAP Diversity Plus: LPS Assay for Macrophage colony-stimulating factor (MCSF) Biomarker Activity (AID 2283083). The conditions noted are these: primary human HUVEC with PBMC; actives raise or lower the signal. The procedure, abridged:
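Compound is added to a human vascular primary co-culture of umbilical vein endothelium and blood mononuclear cells. After 24 h, M-CSF is quantified by ELISA. Signal changes are fitted in both directions against DMSO.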

Read-out in test [8]: Tissue Factor, F3 (gene 2152)
Briefly: BSK_LPS_TissueFactor: BioMAP Diversity Plus: LPS Assay for Tissue Factor Biomarker Activity (AID 2283084). The conditions noted are these: primary human HUVEC with PBMC; actives raise or lower the signal. In a few lines: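 In this co-culture system of umbilical vein endothelium with PBMC, stimulated with LPS, cell-surface CD142 is detected by ELISA at 24 h. Endpoint values derive from bidirectional fitting, DMSO serving as baseline.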

Read-out in test [9]: Tumor necrosis factor (Homo sapiens) (UniProt P01375)
Briefly: BSK_LPS_TNFa: BioMAP Diversity Plus: LPS Assay for Tumour Necrosis Factor alpha (TNFa) Biomarker Activity (AID 2283085).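 For AC50: TNFa protein level quantified by ELISA in the co-culture.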 The conditions noted are these: primary human HUVEC with PBMC; actives raise or lower the signal. The procedure, abridged: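 HUVEC/PBMC co-culture, LPS-stimulated; 24 h post-dose; TNFa by ELISA; gain or loss of signal fitted bidirectionally vs DMSO baseline.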

Read-out in test [10]: Vascular cell adhesion molecule 1 (VCAM1), VCAM1 (gene 7412)
The test is described as follows: BSK_LPS_VCAM1: BioMAP Diversity Plus: LPS Assay for Vascular cell adhesion molecule 1 (VCAM1) Biomarker Activity (AID 2283086). The conditions noted are these: primary human HUVEC with PBMC; actives raise or lower the signal. The procedure, abridged: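 ELISA read-out of VCAM-1 at 24 h post-dosing in an LPS-driven HUVEC/PBMC primary human co-culture; gain or loss of signal fitted bidirectionally against DMSO baseline. Cytotoxicity tracked in parallel cultures by SRB total-protein staining.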

The source made the active and inactive calls. Rule for the calls: active = hit-call score of the fitted dose curve at least 0.9, where 1 is the maximum; inactive = score below 0.9.

Chain of Tumor necrosis factor (Homo sapiens) (P01375 whole entry, looked up): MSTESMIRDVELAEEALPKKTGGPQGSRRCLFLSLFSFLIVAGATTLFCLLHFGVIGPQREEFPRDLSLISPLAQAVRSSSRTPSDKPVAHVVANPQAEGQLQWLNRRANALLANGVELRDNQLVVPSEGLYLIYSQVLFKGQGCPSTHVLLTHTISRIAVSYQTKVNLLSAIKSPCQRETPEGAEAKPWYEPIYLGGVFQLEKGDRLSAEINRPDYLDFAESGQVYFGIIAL
Chain of E-selectin (Homo sapiens) (P16581 whole entry, looked up): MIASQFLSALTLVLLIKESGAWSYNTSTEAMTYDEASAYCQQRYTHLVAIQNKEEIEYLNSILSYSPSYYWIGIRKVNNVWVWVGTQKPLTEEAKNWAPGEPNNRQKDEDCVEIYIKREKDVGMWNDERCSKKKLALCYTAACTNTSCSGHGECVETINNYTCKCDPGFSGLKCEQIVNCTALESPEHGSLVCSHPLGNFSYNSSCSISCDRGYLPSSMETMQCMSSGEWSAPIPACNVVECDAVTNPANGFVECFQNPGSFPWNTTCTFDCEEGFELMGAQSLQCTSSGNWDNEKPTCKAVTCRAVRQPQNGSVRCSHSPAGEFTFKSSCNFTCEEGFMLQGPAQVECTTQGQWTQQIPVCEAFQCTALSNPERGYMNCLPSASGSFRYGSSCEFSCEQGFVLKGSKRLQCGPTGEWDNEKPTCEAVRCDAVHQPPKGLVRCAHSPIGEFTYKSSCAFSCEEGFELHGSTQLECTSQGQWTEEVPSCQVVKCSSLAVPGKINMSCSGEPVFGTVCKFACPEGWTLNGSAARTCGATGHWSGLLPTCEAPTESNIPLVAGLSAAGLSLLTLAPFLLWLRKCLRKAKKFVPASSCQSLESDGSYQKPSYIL

As to `CCCCOC(=O)CCCCC(=O)OCCCC`, the outcome in test [1], in test [2], in test [3], in test [4], in test [5] and in test [6] was inactive. For the same compound, the outcome in test [7], in [8], in test [9] and in test [10] was inactive.
Turning to `Oc1ccccc1O`, the result in test [1], in [2], in test [4], in test [5], in [8] and in test [9] was inactive. Further, the AC50 in test [3] was 7.37 µM (active); in test [6], 14.4 µM (active); in test [7] it was 3.92 µM (active); in [10], 2.79 µM (active).
`CCCCc1nc2cccnc2n1Cc1ccc(-c2ccccc2-c2nnn[nH]2)cc1`: the result in [1], in test [2], in test [3], in test [4], in test [5] and in [6] was inactive. Also, the result in [7], in test [8], in test [9] and in test [10] was inactive.
`CC(=O)O`: the outcome in [1], in test [2], in [3], in [4], in [5] and in test [6] was inactive. Moreover, the result in test [7], in test [8], in [9] and in test [10] was inactive.
`CN(C)C(=O)NC1(c2ccccc2)CCN(CC[C@@]2(c3ccc(F)c(F)c3)CN(C(=O)c3ccccc3)CCO2)CC1`: the result in test [1], in test [2], in [3], in [4], in test [5] and in test [6] was inactive. In addition, the outcome in test [7], in test [8], in test [9] and in [10] was inactive.
Turning to `CCCCC(CC)CO` (stereo unspecified), the result in test [1], in test [2], in [3], in test [4], in [5] and in [6] was inactive. Moreover, the result in test [7], in test [8], in [9] and in test [10] was inactive.
`CO[C@@H]1COCC[C@@H]1N[C@@H]1CC[C@@](C(=O)N2CCc3ncc(C(F)(F)F)cc3C2)(C(C)C)C1`: the outcome in test [1], in [2], in test [3], in [4], in [5] and in test [6] was inactive. Also, the outcome in test [7], in test [8], in [9] and in test [10] was inactive.
Regarding `CC(C)COC(=O)CCCCC(=O)OCC(C)C`, the result in test [1], in [2], in test [3], in test [4], in test [5] and in test [6] was inactive. The result in [7], in test [8] and in test [10] was inactive.
Consider `CCc1nc(N)nc(N)c1-c1ccc(Cl)cc1`, for which the result in [1], in [2], in test [3], in [4], in test [5] and in test [6] was inactive. Also, the result in test [7], in [8], in test [9] and in test [10] was inactive.
Regarding `O=[Si]=O`, the result in test [1], in [2], in test [3], in [4], in [5] and in [6] was inactive. Moreover, the result in test [7], in test [8] and in [10] was inactive.
`COC(=O)[C@H]1[C@H]2C[C@@H]3c4[nH]c5cc(OC)ccc5c4CCN3C[C@H]2C[C@@H](OC(=O)c2cc(OC)c(OC)c(OC)c2)[C@@H]1OC`: the outcome in test [1] and in test [2] was inactive. In addition, the AC50 in [3] was 21.8 µM (active); in test [4], 22.6 µM (active); in test [5], 18.6 µM (active); in test [7] it was 21.2 µM (active); in [8] it was 7.64 µM (active); in test [9], 28.7 µM (active). Further, the AC50 in test [10] was 12 µM (active).
`C=CCCCCCCCCCCCC`: the result in test [1], in [2], in test [3], in test [4], in test [5] and in test [6] was inactive. The outcome in test [7], in test [8] and in [10] was inactive.
Turning to `C=CCc1ccc(OC)c(OC)c1`, the outcome in [1], in test [2], in [3], in [4], in test [5] and in test [6] was inactive. Also, the outcome in test [7], in test [8] and in test [10] was inactive.
As to `O=C(O)c1[nH]n(-c2ccc(S(=O)(=O)O)cc2)c(=O)c1N=Nc1ccc(S(=O)(=O)O)cc1`, the outcome in test [1], in test [2], in [3], in test [4], in test [5] and in test [6] was inactive. Besides, the outcome in test [7], in test [8] and in test [10] was inactive.
Turning to `Oc1ccc(O)cc1`, the AC50 in [1] was 26.2 µM (active); in test [2], 30.7 µM (active); in test [4], 8.51 µM (active); in test [5], 25.8 µM (active); in test [6] it was 30 µM (active); in [7] it was 9.78 µM (active). For the same compound, the AC50 in [10] was 20 µM (active). The result in [3] and in test [8] was inactive.
Regarding `CC(=O)O[C@]1(C(C)=O)CC[C@H]2[C@@H]3C=C(Cl)C4=CC(=O)[C@@H]5C[C@@H]5[C@]4(C)[C@H]3CC[C@@]21C`, the outcome in test [1], in test [2], in test [4], in test [5], in test [6] and in test [7] was inactive. Further, the outcome in test [8] and in [10] was inactive. The AC50 in test [3] is 30.9 µM (active).
`CCCCC(CC)COC(=O)CCCCCCCC(=O)OCC(CC)CCCC` (stereo unspecified): the outcome in test [1], in test [2], in test [3], in [4], in test [5] and in test [6] was inactive. For the same compound, the outcome in test [7], in [8] and in test [10] was inactive.
For the compound `O=NO`, the outcome in test [1], in [2], in test [3], in test [4], in [5] and in test [7] was inactive. In addition, the result in [8], in test [9] and in [10] was inactive.
Consider `CC(C)(C)c1ccccc1`, for which the outcome in test [1], in [2], in test [3], in test [4], in [5] and in test [7] was inactive. For the same compound, the outcome in test [8], in test [9] and in test [10] was inactive.
In the case of `CC(=O)OC1CC(C)OC(C)O1` (stereo unspecified), the result in [1], in [2], in test [3], in test [4], in test [5] and in test [6] was inactive. The result in test [7], in test [8] and in test [10] was inactive.
As for `O=C1NC(=O)C(c2ccccc2)(c2ccccc2)N1`, the outcome in [1], in [2], in test [3], in test [4], in test [5] and in [7] was inactive. Besides, the outcome in test [8], in test [9] and in [10] was inactive.
Turning to `O=C(O)CC(O)(CC(=O)O)C(=O)O`, the result in test [1], in test [2], in test [3], in [4], in [5] and in test [6] was inactive. The outcome in test [7], in test [8] and in [10] was inactive.

For orientation: AC50 means the concentration at which the activity in the assay is half-maximal.
